Laboratory results: PubChem BioAssay (EPA / NIEHS)
Activity calls are given as the source filed them. The calls were made as follows: active = hit-call score of the fitted dose curve at least 0.9, where 1 is the maximum; inactive = score below 0.9.

Assays:
[1] = read-out: TIMP metallopeptidase inhibitor 2 (TIMP2), TIMP2 (gene 7077); assay: BSK_KF3CT_TIMP2: BioMAP Diversity Plus: KF3CT Assay for TIMP metallopeptidase inhibitor 2 (TIMP2) Biomarker Activity (AID 2283071); conditions: primary human keratinocytes with fibroblasts; actives raise or lower the signal
Outline: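 Co-culture of human primary keratinocytes and foreskin fibroblasts, measured 24 h after chemical dosing. TIMP-2 quantified by ELISA and fitted in both directions relative to DMSO. Cytotoxicity checked in parallel cultures by SRB total-protein staining.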

[2] = read-out: Transforming growth factor beta 1 (TGFb1), TGFB1 (gene 7040); assay: BSK_KF3CT_TGFb1: BioMAP Diversity Plus: KF3CT Assay for Transforming growth factor beta 1 (TGFb1) Biomarker Activity (AID 2283072); conditions: primary human keratinocytes with fibroblasts; actives raise or lower the signal
Outline: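 Human keratinocyte/foreskin fibroblast co-culture; TGF-b1 measured by ELISA 24 h after dosing, fitted bidirectionally versus DMSO. Cytotoxicity checked in parallel cultures by total protein (SRB staining, 560 nm).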

[3] = read-out: C-C motif chemokine 2 (Homo sapiens) (UniProt P13500); assay: BSK_KF3CT_MCP1: BioMAP Diversity Plus: KF3CT Assay for Monocyte Chemoattractant Protein 1 (MCP1/CCL2) Biomarker Activity (AID 2283073); conditions: primary human keratinocytes with fibroblasts; actives raise or lower the signal
Outline: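 ELISA readout of MCP-1 after 24 h chemical dosing of a human skin primary co-culture of keratinocytes and foreskin fibroblasts. Activity was fitted in both directions against DMSO.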

[4] = read-out: Matrix Metallopeptidase 9 (MMP9), MMP9 (gene 4318); assay: BSK_KF3CT_MMP9: BioMAP Diversity Plus: KF3CT Assay for Matrix Metallopeptidase 9 (MMP9) Biomarker Activity (AID 2283074); conditions: primary human keratinocytes with fibroblasts; actives raise or lower the signal;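 as to AC50: MMP9 protein level quantified by ELISA in the co-culture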
Outline: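 Human keratinocyte and foreskin fibroblast co-culture exposed to chemicals for 24 h; MMP9 biomarker measured by ELISA, bidirectional fitting relative to DMSO; cytotoxicity tracked by SRB total protein staining in parallel cultures.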

[5] = read-out: urokinase plasminogen activator (uPA), PLAU (gene 5328); assay: BSK_KF3CT_uPA: BioMAP Diversity Plus: KF3CT Assay for urokinase plasminogen activator (uPA) Biomarker Activity (AID 2283075); conditions: primary human keratinocytes with fibroblasts; actives raise or lower the signal
Outline: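 Primary human keratinocyte/foreskin fibroblast co-culture exposed to chemical; uPA measured by ELISA at 24 h. Bidirectional fit versus DMSO, with parallel SRB total-protein staining for cytotoxicity.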

CD40, CD40 (gene 958) [6] = assay: BSK_LPS_CD40: BioMAP Diversity Plus: LPS Assay for CD40 Biomarker Activity (AID 2283076); conditions: primary human HUVEC with PBMC; actives raise or lower the signal
Outline: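 Cells were dosed, incubated 24 h, then assayed for CD40 by ELISA. Gain or loss of signal was analysed relative to DMSO controls. The culture paired human umbilical vein endothelium with peripheral blood mononuclear cells.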

[7] = read-out: E-selectin (Homo sapiens) (UniProt P16581); assay: BSK_LPS_Eselectin: BioMAP Diversity Plus: LPS Assay for Eselectin Biomarker Activity (AID 2283077); conditions: primary human HUVEC with PBMC; actives raise or lower the signal
Outline: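 Primary human vascular co-culture (endothelium plus PBMC) was dosed with chemical, then E-selectin quantified by ELISA at 24 h. Endpoint values derive from bidirectional curve fitting relative to DMSO.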

[8] = read-out: Interleukin-8 (IL8), CXCL8 (gene 3576); assay: BSK_LPS_IL8: BioMAP Diversity Plus: LPS Assay for Interleukin-8 (IL8) Biomarker Activity (AID 2283078); conditions: primary human HUVEC with PBMC; actives raise or lower the signal
Outline: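 Readout is IL-8 by ELISA, taken 24 h after compounds were added to LPS-stimulated endothelial/PBMC co-cultures. Both increases and decreases relative to DMSO control were scored through bidirectional fitting.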

[9] = BSK_LPS_SRB: Viability Assessment in the BioMAP Diversity Plus: LPS Assay (AID 2283079); conditions: primary human HUVEC with PBMC;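 also: total protein by sulforhodamine B absorbance as a cytotoxicity measure; measured one day after compound addition; fitted in both directions against DMSO so loss or gain of signal counts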
Outline: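 Readout is SRB absorbance at 560 nm (0.1% stain, TCA-fixed parallel cultures) as a total-protein cytotoxicity measure. Cells: primary human umbilical vein endothelium plus peripheral blood mononuclear cells, 24 h after chemical exposure; DMSO served as baseline.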

[10] = read-out: Interleukin-1 alpha (IL1a), IL1A (gene 3552); assay: BSK_LPS_IL1a: BioMAP Diversity Plus: LPS Assay for Interleukin-1 alpha (IL1a) Biomarker Activity (AID 2283080); conditions: primary human HUVEC with PBMC; actives raise or lower the signal
Outline: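 ELISA read-out of IL-1 alpha from a human primary vascular co-culture (endothelium plus PBMC) under LPS, sampled 24 hours post-dosing. Activity was fitted in both directions relative to DMSO controls.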

[11] = BSK_LPS_PGE2: BioMAP Diversity Plus: LPS Assay for Prostaglandin E2 (PGE2) Biomarker Activity (AID 2283082); conditions: primary human HUVEC with PBMC; actives raise or lower the signal;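 as to AC50: secreted prostaglandin E2 measured by ELISA in LPS-stimulated co-culture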
Outline: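 HUVEC plus human PBMC co-culture stimulated with LPS; secreted PGE2 quantified by ELISA 24 h after chemical dosing. Activity fitted bidirectionally against DMSO baseline; parallel SRB staining (0.1% SRB after 10% TCA fixation, 560 nm) flags overt cytotoxicity.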

[12] = read-out: Tissue Factor, F3 (gene 2152); assay: BSK_LPS_TissueFactor: BioMAP Diversity Plus: LPS Assay for Tissue Factor Biomarker Activity (AID 2283084); conditions: primary human HUVEC with PBMC; actives raise or lower the signal
Outline: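 ELISA signal for cell-surface Tissue Factor (CD142) was read 24 h after compound dosing of an LPS-stimulated human endothelial–PBMC primary co-culture. Gain or loss of signal was scored relative to DMSO.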

[13] = read-out: Tumor necrosis factor (Homo sapiens) (UniProt P01375); assay: BSK_LPS_TNFa: BioMAP Diversity Plus: LPS Assay for Tumour Necrosis Factor alpha (TNFa) Biomarker Activity (AID 2283085); conditions: primary human HUVEC with PBMC; actives raise or lower the signal
Outline: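 Human umbilical vein endothelial cells co-cultured with PBMC and stimulated with LPS. TNFa was measured by ELISA 24 h after chemical dosing, fitted bidirectionally relative to DMSO.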

[14] = read-out: Vascular cell adhesion molecule 1 (VCAM1), VCAM1 (gene 7412); assay: BSK_LPS_VCAM1: BioMAP Diversity Plus: LPS Assay for Vascular cell adhesion molecule 1 (VCAM1) Biomarker Activity (AID 2283086); conditions: primary human HUVEC with PBMC; actives raise or lower the signal
Outline: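 Human umbilical vein endothelial cells co-cultured with PBMC and stimulated with LPS; VCAM-1 measured by ELISA 24 h after dosing. Bidirectional curve fitting against DMSO baseline; cytotoxicity tracked in parallel by SRB total-protein staining.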

CD38, CD38 (gene 952) = assay: BSK_SAg_CD38: BioMAP Diversity Plus: SAg Assay for CD38 Biomarker Activity (AID 2283087); conditions: primary human HUVEC with PBMC; actives raise or lower the signal
Outline: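 Human HUVEC plus PBMC co-culture stimulated with superantigen; CD38 measured by ELISA 24 h after chemical dosing. Fluorescence read-out, bidirectional fit against DMSO; cytotoxicity tracked in parallel by SRB and Alamar Blue.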

CD40, CD40 (gene 958) [15] = assay: BSK_SAg_CD40: BioMAP Diversity Plus: SAg Assay for CD40 Biomarker Activity (AID 2283088); conditions: primary human HUVEC with PBMC; actives raise or lower the signal
Outline: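 Compounds were dosed onto a human primary endothelial–PBMC co-culture, and after 24 h CD40 was quantified by ELISA using a fluorescence signal. Activity in either direction was fitted relative to DMSO.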

CD69, CD69 (gene 969) = assay: BSK_SAg_CD69: BioMAP Diversity Plus: SAg Assay for CD69 Biomarker Activity (AID 2283089); conditions: primary human HUVEC with PBMC; actives raise or lower the signal;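 as to AC50: cell surface CD69 protein quantified by ELISA with fluorescence detection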
Outline: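 ELISA, fluorescence read-out: CD69 on human umbilical vein endothelial cell + PBMC co-culture, 24 h post-dosing. Gain or loss of signal fitted bidirectionally against DMSO baseline.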

[16] = read-out: Monocyte Chemoattractant Protein-1 (MCP1), CCL2 (gene 6347); assay: BSK_SAg_MCP1: BioMAP Diversity Plus: SAg Assay for Monocyte Chemoattractant Protein-1 (MCP1) Biomarker Activity (AID 2283090); conditions: primary human HUVEC with PBMC; actives raise or lower the signal
Outline: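 MCP-1 levels in the endothelial–PBMC SAg co-culture were quantified by ELISA at 24 h post-dosing; both increases and decreases versus DMSO scored. Cytotoxicity monitored by SRB total protein in parallel cultures.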

[17] = read-out: Macrophage colony-stimulating factor (MCSF), CSF1 (gene 1435); assay: BSK_LPS_MCSF: BioMAP Diversity Plus: LPS Assay for Macrophage colony-stimulating factor (MCSF) Biomarker Activity (AID 2283083); conditions: primary human HUVEC with PBMC; actives raise or lower the signal
Outline: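 ELISA readout of M-CSF after 24 h compound exposure in a human endothelial/PBMC co-culture. Activity, in either direction, is fitted relative to DMSO vehicle.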

[18] = read-out: Monocyte Chemoattractant Protein-1 (MCP1), CCL2 (gene 6347); assay: BSK_LPS_MCP1: BioMAP Diversity Plus: LPS Assay for Monocyte Chemoattractant Protein-1 (MCP1) Biomarker Activity (AID 2283081); conditions: primary human HUVEC with PBMC; actives raise or lower the signal;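 as to AC50: secreted MCP-1 protein quantified by ELISA in culture supernatant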
Outline: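 Human endothelial–PBMC co-cultures were dosed with chemical, then LPS-driven MCP-1 levels were quantified by ELISA at 24 h. Activity in either direction was fitted versus DMSO negative control.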

Measured: AC50

E-selectin (Homo sapiens), sequence (P16581 whole entry, looked up): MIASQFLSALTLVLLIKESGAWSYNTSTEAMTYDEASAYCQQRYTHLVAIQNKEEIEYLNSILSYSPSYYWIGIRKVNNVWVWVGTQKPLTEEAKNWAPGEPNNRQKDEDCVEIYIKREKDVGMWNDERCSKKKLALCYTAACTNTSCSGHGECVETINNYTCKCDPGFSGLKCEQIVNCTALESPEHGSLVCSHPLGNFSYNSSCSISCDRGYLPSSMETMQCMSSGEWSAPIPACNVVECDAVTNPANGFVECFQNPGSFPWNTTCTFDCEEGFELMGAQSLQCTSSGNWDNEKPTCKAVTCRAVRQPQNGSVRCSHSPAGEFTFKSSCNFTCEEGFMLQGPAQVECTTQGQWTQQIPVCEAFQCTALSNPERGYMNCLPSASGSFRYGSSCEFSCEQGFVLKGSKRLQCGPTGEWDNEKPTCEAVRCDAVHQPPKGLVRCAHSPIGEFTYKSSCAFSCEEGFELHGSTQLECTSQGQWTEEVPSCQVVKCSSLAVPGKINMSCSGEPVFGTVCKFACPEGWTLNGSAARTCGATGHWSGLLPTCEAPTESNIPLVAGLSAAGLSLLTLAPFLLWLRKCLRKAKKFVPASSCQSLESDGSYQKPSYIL
Tumor necrosis factor (Homo sapiens), sequence (P01375 whole entry, looked up): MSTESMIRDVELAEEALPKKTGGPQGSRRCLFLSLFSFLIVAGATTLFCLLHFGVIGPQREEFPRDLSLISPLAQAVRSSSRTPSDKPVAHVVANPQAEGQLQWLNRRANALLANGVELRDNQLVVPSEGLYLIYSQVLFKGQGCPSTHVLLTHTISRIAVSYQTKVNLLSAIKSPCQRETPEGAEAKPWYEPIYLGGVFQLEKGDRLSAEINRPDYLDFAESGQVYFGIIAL

CC1=CC(=O)/C(=C(/C)O)C(=O)O1
active: [3] 0.396 µM | [10] 20 µM
not listed: [17] | [18]
inactive: all other assays above

COCC(C)OCC(C)OCC(C)O (stereo unspecified)
not listed: [18]
inactive: all other assays above

O=CCCCC=O
active: [1] 26.2 µM | [2] 29.6 µM | [3] 32 µM | [4] 24.9 µM | [5] 32 µM | [10] 32.9 µM | [13] 32.7 µM | [14] 33 µM | CD40, CD40 (gene 958) [15] 29.8 µM
not listed: [17]
inactive: all other assays above

CC[C@@H]1C[C@H](N(Cc2cc(C(F)(F)F)cc(C(F)(F)F)c2)C(C)=O)c2cc(C(F)(F)F)ccc2N1C(=O)OC(C)C
not listed: CD38, CD38 (gene 952) | [17]
inactive: all other assays above

Cc1ccc2oc(CN(Cc3ccccc3)C(=O)Nc3c(F)cc(F)cc3F)c(-c3ccc(Cl)cc3)c2c1
active: [1] 26.4 µM
not listed: CD38, CD38 (gene 952) | [17] | [18]
inactive: all other assays above

c1ccc2n[nH]nc2c1
not listed: [17]
inactive: all other assays above

CC/C(=C(/CC)c1ccc(O)cc1)c1ccc(O)cc1
active: [1] 29.1 µM | [2] 5.87 µM | [3] 11.2 µM | [4] 12.3 µM | [5] 29.3 µM | CD40, CD40 (gene 958) [6] 20 µM | [7] 30.3 µM | [8] 37 µM | [9] 25.4 µM | [10] 29.7 µM | [18] 33.9 µM | [11] 20 µM | [12] 29.9 µM | [13] 32.3 µM | [14] 26.8 µM | CD40, CD40 (gene 958) [15] 17.8 µM | CD69, CD69 (gene 969) 25.1 µM | [16] 21.6 µM

Cc1cn([C@H]2C[C@H](N=[N+]=[N-])[C@@H](CO)O2)c(=O)[nH]c1=O
not listed: [18]
inactive: all other assays above

CCCCOC(=O)c1ccc(O)cc1
active: [11] 20 µM
not listed: CD38, CD38 (gene 952)
inactive: all other assays above

O=C=NCCCCCCN=C=O
not listed: [1]
inactive: all other assays above

O=C(OCCCCCCOC(=O)c1ccccc1)c1ccccc1
active: [11] 32.4 µM | [13] 4.86 µM
not listed: CD38, CD38 (gene 952) | [18]
inactive: all other assays above

C[C@]12CC[C@@H]3c4ccc(O)cc4CC[C@H]3[C@@H]1CCC2=O
active: [7] 0.122 µM
not listed: [17] | [18]
inactive: all other assays above
